High-throughput results: PubChem, National Center for Advancing Translational Sciences (NCATS)
Chronic BCR inh: chronic active BCR signaling inhibition. ABC-DLBCL IkBa-CBG/CBR reporter, luminescence ratio, 4 h. Potency, µM (titrated, usually from 46.1 µM), for inactives: top-dose activity change, negative = inhibition, most hits filed as inhibitors. 0.05% of 340,000 active. AID 493014; active means well fitted inhibition curve with a large enough effect in the signal ratio, with a control signal flat, not every such curve was filed as active; inconclusive means small, poorly fitted or top-dose-only effect, or effect the other way, or a change in a side signal; the % refers to the signal ratio;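 further: potency means the concentration at half of the fitted maximal effect; plate controls were basal doxycycline-induced cells for no effect and cells given 10 µM MG132 for full effect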
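TMD8 human ABC-DLBCL cells with doxycycline-inducible IκBα–green luciferase fusion and unfused red luciferase, in 0.5% FBS medium; compounds up to 46 uM, 4 h at 37C. Green/red luminescence ratio, filter-overlap corrected, fitted to concentration-response curves.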
DT40 TDP1 no CPT: qHTS for Inhibitors of human tyrosyl-DNA phosphodiesterase 1 (TDP1): qHTS in cells in absence of CPT | Potency, µM (series often up to 46.2 µM), inactives show at the top dose activity change, negative = growth inhibition, actives largely listed as inhibitors | DT40 Tdp1-/- hTDP1 cells, no CPT, ATP luminescence, 48 h | AID 686978, 2013 | 15% of 420,000 active; further: potency means the concentration at half of the fitted maximal effect; on the % scale 0 is the no-effect control and ±100 the full control effect; nearly all actives have a fitted effect of over 55% in size
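Compound effects on proliferation are scored in DT40 Tdp1-/-;hTDP1 cells in the absence of CPT. ATP levels (CellTiter-Glo luminescence) are recorded after a ≥48 hr, 37 °C incubation.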
IL-1B inflam inh: blocks inflammasome-driven IL-1 beta release | THP-1 LPS/ATP IL-1B secretion, AlphaLISA, 16 h; hits give low values | activity change, % at 57.5 µM | 4.7% of 360,000 active | AID 743279; in the data active means activity change below about -50%; inconclusive means mostly about -30% to -49%; further: on the % scale 0 is the no-effect control and ±100 the full control effect
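Secreted IL-1B measured by AlphaLISA bead assay after 16 h compound exposure of THP-1 cells; compounds (final up to 57.5 uM) added 1 h before LPS (250 ng/mL) and ATP (1.25 mM) stimulation; lower signal means less secretion.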
MCF10A rerep: DNA re-replication induction in MCF 10a cells; Potency, µM (highest dose often 46.1 µM), without a hit: at the top dose activity, positive = re-replication, usual class: activators; 2.9% of 350,000 active; MCF 10A DNA re-replication, Hoechst nuclear intensity, 48 h; further: potency means the concentration at half of the fitted maximal effect; % of control where 0% means no effect; nearly all actives have a fitted effect of over 50% in size
DT40 TDP1 CPT: growth inhibition of DT40 Tdp1-/-;hTDP1 cells with camptothecin (screen for TDP1 inhibitors). chicken DT40 Tdp1-/-;hTDP1 cells + 20 nM CPT, ATP luminescence, 48 h. Potency, µM (doses to about 46.2 µM), without a hit: at the top dose activity change, negative = growth inhibition, usual class: inhibitors. 12% of 420,000 active. AID 686979; further: potency means the concentration at half of the fitted maximal effect; on the % scale 0 is the no-effect control and ±100 the full control effect; nearly all actives have a fitted effect of over 55% in size
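Chicken DT40 Tdp1-/- cells stably complemented with human TDP1 were seeded at 400 cells/well in medium containing 20 nM camptothecin, exposed to pin-transferred compounds, and grown at 37 °C for at least 48 hr. Viability was read as ATP luminescence.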
SW480 rerep: DNA re-replication induction in SW480 cells; Potency, µM (highest dose often 46.1 µM), for inactives: at the top dose re-replication activation, actives largely listed as activators; 1.8% of 340,000 active; AID 624297; SW480 DNA re-replication, Hoechst DNA content imaging, 48 h; further: potency means the concentration at half of the fitted maximal effect; % of control where 0% means no effect; nearly all actives have a fitted effect of over 55% in size
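Image-based DNA-content assay: after two days of treatment, nuclei were labelled with the DNA dye Hoechst and imaged, and hits were compounds raising the count of nuclei showing high fluorescence intensity.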
* marks the source's active call; other numbers are inactive results; i = inactive; ? = inconclusive; . = not tested or not shown; ! = not active in a repeat; [ ] = dose if it differs, or a comment. Rows were chosen to be rich in hits. Some 19% of all compounds tested hit in one or more screens of this group. Unless noted, the call rests on the fitted dose curve; in most records, active means well fitted curve in the direction sought with a large enough effect; inconclusive means small, poorly fitted or top-dose-only effect, or another doubt; inactive means no such curve, though single readings can be large; an effect the other way counts as inactive or inconclusive.

SMILES	Chronic BCR inh	DT40 TDP1 no CPT	IL-1B inflam inh	MCF10A rerep	DT40 TDP1 CPT	SW480 rerep
COc1cc2c(cc1NC(=O)c1cc(-c3ccncc3)nc3ccccc13)oc1ccccc12	-6%	?	3	?	21µM*	0%
Cc1ccc(C2=NC3(CCCC3)N=C2SCC(=O)Nc2ccc3c(c2)OCCO3)cc1	?	-7%	-94*	?	?	21µM*
CC(C)CN1CCC(=O)N(CCSc2ccc(Br)cc2)CC1	-9%	?	6	10%	21µM*	1%
O=C(NCCCc1ccccc1)C1CCN(c2nnc(-n3cccc3)s2)CC1	4%	?	5	1%	?	-9%
CC(C)C1Cc2c(sc3ncnc(NN)c23)CO1 (centres undefined)	-1%	12µM*	57	17%	8.2µM*	3%
CCN(C[C@H]1N[C@@](CC)(C(=O)OC)[C@H]2C(=O)N(Cc3ccccc3)C(=O)[C@@H]12)C(=O)Nc1ccc(C)cc1	1%	?	-5	-10%	?	24%[9.22 µM]
COc1cccc(N2CC(O)Cn3c2nc2c3c(=O)n(CCCc3ccccc3)c(=O)n2C)c1 (centres undefined)	0%	16µM*	-6	1%	12µM*	-8%
N#Cc1ccccc1OCC(=O)OCC(=O)NC1CCS(=O)(=O)C1 (centres undefined)	0%	0%	17	0%	7%	-4%
COc1ccc(OC)c(CNC(=O)C2CCN(c3nc4ccccc4nc3C(F)(F)F)CC2)c1	.	1%	.	.	-11%	.
COc1ccc(C(=O)C(C)[n+]2ccc(C)c3ccccc32)cc1[N+](=O)[O-] (centres undefined)	-3%	7.3µM*	0	0%	18µM*	15%
CN1Cc2c(C(=O)OC(C)(C)C)ncn2-c2ccsc2C1=O	.	-4%	.	.	0%	.
Cc1cc2ccccn2c1C(=O)c1cccc([N+](=O)[O-])c1	-1%	?	0	?	?	21%
Cc1ccc(S(=O)(=O)N2CCOCCOCCOCCOCCOCC2)cc1	?	16%	15	-3%	-15%	-1%
CCOC(=O)N1CCN(S(=O)(=O)c2ccc(C(=O)Nc3nnc(C)o3)cc2)CC1	0%	-2%	-4	-5%	3%	-1%
CCCN(Cc1nnc(-c2ccccc2Cl)o1)C(=O)c1cc([N+](=O)[O-])cc([N+](=O)[O-])c1	?	6.5µM*	-8	-9%	6.5µM*	5%
COc1ccccc1Cc1c(-c2ccc(Cl)cc2)nc2c(Cl)cc(C(F)(F)F)cn12	.	-10%	0	.	-12%	.
COc1ccc(-c2csc(C(C)(NC(C)=O)c3ccccc3)n2)cc1 (centres undefined)	.	16µM*	15	.	?	.
COc1ccc(NC(=O)C2CCN(S(=O)(=O)c3c(C)noc3/C=C/c3ccc(C)cc3)CC2)cc1Cl	.	-23%	.	.	-11%	.
CCOC(=O)c1[nH]c(C)c(C(=O)NCc2ccc(Cl)cc2)c1C	1%	-17%	35	?	?	4%
Cc1cc(C)c2c(N)c(C(=O)Nc3ccc(F)cc3)sc2n1	?	-1%	-8	21µM*	-4%	17%
CN[C@H](CC(C)C)C(=O)N[C@H]1C(=O)N[C@@H](CC(N)=O)C(=O)N[C@H]2C(=O)N[C@H]3C(=O)N[C@H](C(=O)N[C@@H](C(=O)O)c4cc(O)cc(O)c4-c4cc3ccc4O)[C@H](O)c3ccc(c(Cl)c3)Oc3cc2cc(c3O[C@@H]2O[C@H](CO)[C@@H](O)[C@H](O)[C@H]2O[C@H]2C[C@](C)(N)C(O)[C@H](C)O2)Oc2ccc(cc2Cl)[C@H]1O (some centres undefined)	.	-23%	.	.	-6%	.
CCOC(=O)C1(CCOc2ccccc2)CCN(Cc2ccc(COC)o2)CC1	-12%	?	-57*	13%	7.3µM*	-4%
CCCCC1C(=O)N(c2ccccc2)N(c2ccc(O)cc2)C1=O (centres undefined)	-4%	0.58µM*	-109*	?	1µM*	?
O=C(Nc1ccc2nc(SCC(=O)N3CCOCC3)sc2c1)c1cccc(F)c1	.	21µM*	.	.	23µM*	.
CCOC(=O)C1CCCN(C(=O)CNC(=O)c2ccc(Br)o2)C1 (centres undefined)	0%	11%	-11	-1%	-13%	?
SMILES	Chronic BCR inh	DT40 TDP1 no CPT	IL-1B inflam inh	MCF10A rerep	DT40 TDP1 CPT	SW480 rerep
Cc1ccccc1-c1cncnc1Nc1ccccc1	.	1%	.	.	3%	.
O=c1[nH]c(NC2CCN(S(=O)(=O)c3ccccc3C(F)(F)F)CC2)nc2c1CCCC2	-1%	7.3µM*	-4	18%	6.5µM*	-5%
CC(C)Cc1nc2sc3c(c2c(=O)n1N)CC(C(C)C)OC3 (centres undefined)	3%	2.6µM*	-2	?	16µM*	?
Cc1ccc(Cl)cc1Nc1nc2ccccc2c2nncn12	.	23µM*	.	.	?	.
Nc1ccccc1Sc1nc2ccccc2[nH]1	?	15µM*	27	24%	13µM*	?
COc1ccccc1NC(=O)c1cc2ccc(O)cc2o/c1=N\O	?	?	-63*	?	?	?
O=S(=O)(NC1CCN(S(=O)(=O)c2c(F)cccc2F)CC1)c1ccc2c(c1)OCCO2	-1%	.	.	-7%	.	15%
COc1ccc(NC(C)C(=O)N/N=C/c2ccccc2OCc2ccc(Br)cc2)cc1 (centres undefined)	23%	22µM*	-12	7%	?	?
CC(C)COc1ccc(/C(=N/O)c2ccccc2)cc1	?	?	-79*	-1%	-22%	0%
CCOC(=O)C1(CC2CC2)CCN(Cc2ccc(OC)cc2F)CC1	-32%	?	-54*	?	-27%	?
C=C1C(=O)[C@]23C[C@H]1CCC2[C@@]1(C)C(C[C@@H]3O)[C@](C)(C(=O)O)C[C@H](O)[C@@H]1O (some centres undefined)	.	8%	1	.	2%	.
COc1ccc(NC(=O)C2CCN(S(=O)(=O)c3ccc(N4CCCC4=O)cc3)CC2)cc1OC	1%	11%	13	-2%	-11%	0%
COc1ccc(C2/C(=C(/O)c3ccc(Br)cc3)C(=O)C(=O)N2C)cc1 (centres undefined)	5%	-2%	11	-7%	15%	-2%
COc1ccc(Cl)cc1C(=O)Nc1sc2c(c1C(=O)OC(C)C)CCCC2	.	-8%	.	.	-11%	.
CSc1nccc(N2CCN(c3ccc(F)cc3)CC2)n1	-3%	?	-8	20%	13µM*	-1%
